The values that follow come from patent publication US20050164186, “Alteration of restriction endonuclease specificity by genetic selection” (published 2005).

The assay addresses T1, BstYI NN1 (K133N/S172N) (Bacillus stearothermophilus, K133N,S172N).
T1 chain: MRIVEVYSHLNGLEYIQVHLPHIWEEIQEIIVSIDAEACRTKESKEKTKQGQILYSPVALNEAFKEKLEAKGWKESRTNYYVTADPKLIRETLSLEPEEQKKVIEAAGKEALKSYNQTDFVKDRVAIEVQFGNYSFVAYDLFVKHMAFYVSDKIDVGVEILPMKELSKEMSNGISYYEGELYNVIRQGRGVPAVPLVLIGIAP
In words: cleavage_in_vitro; 60 C. The following applies: label: radiolabel; dsDNA, one strand shown.

AGATCC came in with a cleavage activity of 7 fold lower than AGATCT.
